Experimental data taken from PubChem BioAssay AID2732 (Emory University Molecular Libraries Screening Center, 2010).
Screen size: about 220,000 compounds; about 8,200 (3.7%) were called active. The list comes from a sample in which actives are over-represented; it also holds similar structures and randomly drawn compounds. Values without a mark were called inactive.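 Rule for the calls: active = compounds that reduced the stress-induced luciferase reporter signal by more than about 70% of percent inhibition (limit read from the data); inactive = the rest.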

Experiment: blockers of ER-stress CHOP reporter expression – cell-based, unfolded protein response, luciferase reporter, primary screen (AID 2732);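 note: 0% = tunicamycin plus vehicle and 100% = wells without tunicamycin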
Settings: CHO-K1 CHOP-promoter luciferase, tunicamycin-induced, 15-18 h; at 10 µM; active compounds read high
In the case of `CSc1nnc(SCc2nc3sc(C(=O)O)c(C)c3c(=O)[nH]2)s1`, the inhibition is reported as 3.13%.
`CC(CC(=O)Nc1cc(C(F)(F)F)ccc1Cl)c1ccccc1` (stereo unspecified) showed an inhibition of 54.4%.
In the case of `CN1CCN(c2ccc(CNS(=O)(=O)c3cccc(F)c3)cc2)CC1`, the inhibition is reported as 9.01%.
`Cc1c([N+](=O)[O-])c(N)nn1C` gave an inhibition of 4.08%.
`Cc1c(C)c(C)c2[nH]c(=S)[nH]c2c1C` gave an inhibition of 20.2%.
`CC1CCN(c2ccc([N+](=O)[O-])c(SCCO)c2)CC1` gave an inhibition of 7.43%.
`Cc1ccc(Oc2ccc(N)cc2)cc1` gave an inhibition of 37.7%.
`O=C(Nc1ccccc1C(=O)N1CCOCC1)c1ccc(CSc2ccccc2)cc1` showed an inhibition of -8.2%.
With `COc1cccc(NC(=O)CN2CCN(c3nc(-c4cccc(OC)c4)cs3)CC2)c1` the inhibition was 19.3%.
With `Cc1ccccc1NC(=O)CNc1ccccc1N1CCCCC1` the inhibition was 89.1% (active).
`CCN(CC)CCn1cnc2c1c(=O)n(CCOC(=O)c1cc(OC)c(OC)c(OC)c1)c(=O)n2C` gave an inhibition of -3.64%.
Compound `Cc1nnc(SC(C(=O)c2ccccc2)c2ccccc2)[nH]c1=O` (stereo unspecified) has an inhibition of -8.07%.
`COc1cc(/C=N/Nc2nc3ccccc3s2)ccc1O` showed an inhibition of 3.98%.
For `Cc1ccc(-c2cc(C(=O)NN)n[nH]2)o1`, the inhibition was 2.15%.
With `O=c1c(/C=N/O)coc2ccc(Cl)cc12` the inhibition was 3.04%.
In the case of `CCc1c(C)nc(N2CCN(Cc3ccccc3)CC2)[nH]c1=O`, the inhibition is reported as 80% (active).
Work on `CC1(C)Oc2ccc3ccc(=O)oc3c2/C(=C/NCCO)C1=O` yielded an inhibition of 7.95%.
Compound `COc1cccc(CN(C)CC(=O)Nc2sc3c(c2C#N)CCC3)c1` has an inhibition of 3.74%.
Work on `NC(N)=N/N=C/c1ccc(Cl)c([N+](=O)[O-])c1` yielded an inhibition of -23.8%.
Compound `O=C1CCC(=O)N1c1ccc(NCCc2ccccc2F)c([N+](=O)[O-])c1` has an inhibition of 20%.
Work on `Nc1ccccc1Sc1cc(Cl)nnc1Cl` yielded an inhibition of 20%.
Compound `CCn1c2ccccc2c2cc(NC(=O)Nc3ccc([N+](=O)[O-])cc3C)ccc21` has an inhibition of 31.1%.
For `C=CCNC(=O)c1ccc2c3n(nc2c1)-c1ccc(C)cc1CO3`, the inhibition was -2.7%.
`CCc1ccc(S(=O)(=O)NCC(O)COc2ccc(OC)cc2)cc1` (stereo unspecified) showed an inhibition of 16.3%.
`O=C(CN1CCN(Cc2ccc(F)cc2Cl)C1=O)NCc1cccs1` gave an inhibition of 5.73%.
For `Cc1nc2ccccc2cc1OCc1ccc(F)cc1`, the inhibition was 74.8% (active).
In the case of `COc1ccc(C(=O)N2CC3(C)CC2CC(C)(C)C3)cc1OC` (stereo unspecified), the inhibition is reported as -6.24%.
Work on `Cc1cc(C(=O)Nc2c(C)n(C)n(-c3ccccc3)c2=O)cs1` yielded an inhibition of 23.5%.
Compound `Cc1cc(C(=O)Cn2cnc3cc([N+](=O)[O-])ccc3c2=O)c(C)n1CC1CCCO1` (stereo unspecified) has an inhibition of -28%.
For `CN1C(=O)/C(=C/c2ccc(C(=O)NC3CCCC3)cc2)Oc2ccccc21`, the inhibition was 101% (active).
In the case of `O=C(NC1CC1)C1=C[C@H](c2c[nH]c3ccccc23)C[C@H](OCc2ccc(CO)cc2)O1`, the inhibition is reported as 0.14%.
For `CCOC(=O)CNC(=O)CSc1nc2cccnc2n1CC`, the inhibition was 5.31%.
`COc1ccc(/C=N/NS(=O)(=O)c2ccc(NC(C)=O)cc2)cc1` showed an inhibition of 1.32%.
`CCCOc1ccc(C(=O)NCCc2ccccc2)cc1` showed an inhibition of 21.8%.
In the case of `CCCNC(=O)c1c(N)n(-c2ccc(S(N)(=O)=O)cc2)c2nc3ccccc3nc12`, the inhibition is reported as -1.19%.
`C=CCn1cc(-c2cccc(C(F)(F)F)c2)cc(C#N)c1=O` gave an inhibition of 5.76%.
With `C/C(Cl)=C\Cn1c(Nc2cccc(C)c2)nc2c1c(=O)n(C)c(=O)n2C` the inhibition was 76.1% (active).
In the case of `Cc1cccc(OCc2nnc(SCn3nnc4ccccc4c3=O)o2)c1`, the inhibition is reported as 55.9%.
In the case of `Cc1ccc(-n2nc(C)c(/C=N/NC(=O)c3cccs3)c2Cl)cc1`, the inhibition is reported as 99.7% (active).
`FC(F)(F)c1ccnc(Oc2ccc(C3=NCCS3)cc2)c1` gave an inhibition of 1.85%.
In the case of `CCN(CC)S(=O)(=O)c1cc([N+](=O)[O-])ccc1NNC(=O)Nc1ccccc1`, the inhibition is reported as 94.6% (active).
Compound `Cc1cc(C(=O)CSc2nc(N)cc(=O)[nH]2)c(C)n1Cc1ccco1` has an inhibition of 3.96%.
For `Cc1ccc(Nc2ccc(C(N)=O)cc2[N+](=O)[O-])cc1`, the inhibition was 21.8%.
In the case of `CCC(C)Sc1nc(C)nc2c1c(=O)n(C)c(=O)n2C` (stereo unspecified), the inhibition is reported as 82.4% (active).
Compound `COC(=O)C(NC(=O)c1ccc(OC)cc1)(Nc1ncc(S(=O)(=O)c2ccc([N+](=O)[O-])cc2)s1)C(F)(F)F` (stereo unspecified) has an inhibition of -14.3%.
`C/C(=N\NC(=S)NCc1ccccc1)c1ccc(Cl)cc1` gave an inhibition of 16.1%.
With `CCOc1ccc(S(=O)(=O)NCCSc2ccccc2)cc1` the inhibition was 95.6% (active).
For `Cc1cccc(S(=O)(=O)CC(=O)Nc2nc(-c3ccccc3)cs2)c1`, the inhibition was -8.42%.
For `Cc1[nH]nc(-c2ccc(OCc3cnn(-c4ccccc4)c3)cc2O)c1Oc1ccc(Cl)cc1`, the inhibition was 51.5%.
In the case of `CC1CC2C3CCC4=CC(=O)C=C[C@]4(C)[C@@]3(F)[C@@H](O)C[C@]2(C)[C@@]1(O)C(=O)CO` (stereo partly specified), the inhibition is reported as 4.18%.
For `CCCCCCn1c(CN2CCCC(C)C2)nc2c1c(=O)n(C)c(=O)n2C` (stereo unspecified), the inhibition was 97.9% (active).
In the case of `CCN(CC)CCn1c(N)c(S(=O)(=O)c2ccccc2)c2nc3ccccc3nc21`, the inhibition is reported as -7.46%.
`CCc1cccc(CC)c1NC(=S)Nc1ccc2cn[nH]c2c1` gave an inhibition of 22.1%.
In the case of `O=c1c(-c2ccccc2)coc2cc(O)ccc12`, the inhibition is reported as 15.5%.
Compound `CS(=O)(=O)c1ccc(Cl)c(NC(=O)Nc2ccccc2)c1` has an inhibition of 2.73%.
In the case of `Cc1cccc(N=C2NC(=O)/C(=C/c3cn(C)c4ccccc34)S2)c1`, the inhibition is reported as 14%.
In the case of `FC(F)(F)Oc1ccc(-c2cn3cccnc3n2)cc1`, the inhibition is reported as 2.48%.
For `OC(CNCC1CCCO1)Cn1c2ccc(Br)cc2c2cc(Br)ccc21` (stereo unspecified), the inhibition was 108% (active).
Work on `CC[C@@H](C)[C@@H](C(=O)N1CCN(C(=O)OC(C)(C)C)CC1)n1cc(CCC(=O)O)nn1` yielded an inhibition of -7.63%.
Work on `CCOC(=O)c1sc(NC(=O)CSc2nnc(-c3ccco3)o2)c(C(=O)OCC)c1C` yielded an inhibition of 19.2%.
Work on `COc1ccc(/C=N/NC(=O)Cn2cc(C(F)(F)F)ccc2=O)cc1` yielded an inhibition of -10.7%.
